# LDHA block: blocks human lactate dehydrogenase A; AID 1347041; activity change, % (values are at about 110 or 230 µM); P00338; purified LDHA, NADH/diaphorase-resazurin fluorescence; stronger effect = lower value; hit rate 0.15% among 480,000; in the data active = activity change below about -30%; inconclusive = mostly about -25% to -30%;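 note: plate controls were DMSO wells for no effect and wells without enzyme for full effect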
#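 Remaining NADH was detected by diaphorase (0.133 mg/mL) converting 37 µM resazurin to fluorescent resorufin, read at 0 and 20 minutes. The preceding 5-minute room-temperature reaction used 2 nM LDHA, 0.2 mM sodium pyruvate and 0.06 mM NADH at pH 7.4.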
# TDP1 cell noCPT: qHTS for Inhibitors of human tyrosyl-DNA phosphodiesterase 1 (TDP1): qHTS in cells in absence of CPT; DT40 Tdp1-/- hTDP1 cells, no CPT, ATP luminescence, 48 h; Potency, µM (doses to about 46.2 µM), without a hit: top-dose activity change, negative = growth inhibition, usual class: inhibitors; hit rate 15% among 420,000; AID 686978, 2013; note: potency is the fitted concentration of half-maximal effect; nearly all actives have a fitted effect of over 55% in size
#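 Stably hTDP1-transfected Tdp1-null chicken DT40 cells were treated with library compounds minus camptothecin and grown for at least 48 hr at 37 °C, after which cellular ATP was quantified by luminescence.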
# VP16 counter: counter-screen for ROR gamma inhibitors: Gal4-VP16 reporter; Drosophila S2 Gal4-VP16 UAS-luciferase, luminescence, 20 h; Potency, µM (doses to about 53.6 µM), inactives show at the top dose activity, negative = inhibition, hits mostly inhibitors; hit rate 3.5% among 310,000; AID 2546;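 note: Gal4-VP16 expression switched on by copper sulfate through the metallothionein promoter; potency is the fitted concentration of half-maximal effect; nearly all actives have a fitted effect of over 50% in size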
# RORgamma inh: inhibitors of mouse ROR gamma transcriptional activity. P51450. hit rate 5.4% among 310,000. Potency, µM (series often up to 53.6 µM), inactives show at the highest dose activity change, negative = inhibition, actives largely listed as inhibitors. Drosophila S2 Gal4-RORgamma UAS-luciferase reporter, 20 h; note: potency is the fitted concentration of half-maximal effect; nearly all actives have a fitted effect of over 60% in size
# Target sequence (P51450 whole entry, looked up, the tested form may be a part): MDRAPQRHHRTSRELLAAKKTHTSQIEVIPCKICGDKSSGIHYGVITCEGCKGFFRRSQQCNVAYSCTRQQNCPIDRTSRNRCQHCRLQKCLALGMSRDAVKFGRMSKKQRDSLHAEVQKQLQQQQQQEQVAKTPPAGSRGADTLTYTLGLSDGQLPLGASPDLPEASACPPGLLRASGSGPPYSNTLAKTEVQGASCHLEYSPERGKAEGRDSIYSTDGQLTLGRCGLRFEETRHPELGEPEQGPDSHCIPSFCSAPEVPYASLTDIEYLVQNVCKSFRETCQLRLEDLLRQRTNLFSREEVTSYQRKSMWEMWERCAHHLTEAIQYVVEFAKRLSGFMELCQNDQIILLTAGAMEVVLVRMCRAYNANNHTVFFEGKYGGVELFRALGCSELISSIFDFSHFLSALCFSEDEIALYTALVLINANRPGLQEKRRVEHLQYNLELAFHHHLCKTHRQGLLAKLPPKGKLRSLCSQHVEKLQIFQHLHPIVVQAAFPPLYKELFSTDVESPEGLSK
#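 Luminescence from a UAS-regulated Photinus luciferase reporter in stably transfected Drosophila Schneider cells is measured; decreased signal marks ROR gamma inhibition. Fusion expression is induced by 700 uM copper sulfate for 20 hr.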
# TDP1 cell CPT: growth inhibition of DT40 Tdp1-/-;hTDP1 cells with camptothecin (screen for TDP1 inhibitors); Potency, µM (top dose mostly 46.2 µM), without a hit: at the top dose activity change, negative = growth inhibition, usual class: inhibitors; hit rate 12% among 420,000; chicken DT40 Tdp1-/-;hTDP1 cells + 20 nM CPT, ATP luminescence, 48 h; note: potency is the fitted concentration of half-maximal effect; nearly all actives have a fitted effect of over 55% in size
#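 Chicken DT40 Tdp1-/- cells stably complemented with human TDP1 were seeded at 400 cells/well in medium containing 20 nM camptothecin, exposed to pin-transferred compounds, and grown at 37 °C for at least 48 hr. Viability was read as ATP luminescence.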
# IL-1B inflam inh: blocks inflammasome-driven IL-1 beta release; THP-1 LPS/ATP IL-1B secretion, AlphaLISA, 16 h; stronger effect = lower value; activity change, % at 57.5 µM; hit rate 4.7% among 360,000; in the data active = activity change below about -50%; inconclusive = mostly about -30% to -49%
#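 THP-1 cells pretreated 1 hr with compounds (up to 57.5 uM final), then stimulated with LPS (250 ng/mL final) plus ATP (1.25 mM final); secreted IL-1B measured by AlphaLISA after 16 hr, decreased signal indicating inhibition.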
# * hit, by the source's call; ? = inconclusive; / = not tested or not shown; ! = a repeat was not active; [ ] = another dose, or the depositor's remark. The list is not random: actives were taken first. Their share in the collection is about 18%. Unless noted, calls come from the whole dose curve; as a rule, active = well fitted curve in the direction sought with a large enough effect; inconclusive = small, poorly fitted or top-dose-only effect, or another doubt; inactive = no such curve, though single readings can be large; an effect the other way counts as inactive or inconclusive. Unless noted, % is set by controls: 0 for no effect and ±100 for the full control effect.
SMILES,LDHA block,TDP1 cell noCPT,VP16 counter,RORgamma inh,TDP1 cell CPT,IL-1B inflam inh
COC(=O)C(C)Oc1ccc2c(C)c(-c3ccc(OC)cc3)c(=O)oc2c1 (stereo unspecified),15,/,/,/,/,/
CC1=C(CC(=O)O)c2cc(F)ccc2/C1=C\c1ccc(S(C)=O)cc1 (stereo unspecified),-2,?,?,-6%,12µM*!,13
CC(=O)c1cccc(NC(=O)COC(=O)Cc2cccc3ccccc23)c1,-5,/,/,/,/,/
O=C(NCC1COc2ccccc2O1)c1ccc(Br)s1 (stereo unspecified),0,?,27%,13%,-6%,-72*
CCc1ccc(NC(=O)Nc2ccsc2C(=O)OC)cc1,-1,-14%,?,8.9µM*,-18%,-13
O=C(Nc1ccc(F)cc1)Nc1nnc(COc2ccccc2F)s1,-2,16µM*,-13%,2%,15µM*,-166*
CCOc1cc(CNC(=O)c2ccccc2NC(=O)c2nsc3ccccc23)ccc1OC,3,18µM*,/,/,16µM*,/
O=c1c2ccccc2nc(SCc2cn3ccsc3n2)n1-c1ccccc1,-8,-23%,3%,-20%,-20%,-6
O=C(/C=C/c1ccc(C(F)(F)F)cc1)c1cccc(N2CCCC2=O)c1,13,/,/,/,/,/
CCc1ccc(-c2nc(CN3CCC(C(=O)NCCc4ccc(Cl)cc4)CC3)c(C)o2)cc1,0,?,/,/,-10%,/
Cc1ccccc1-c1noc(CSc2nnc(-c3ccncc3)n2-c2ccc(F)cc2)n1,-4,15µM*,/,/,?,/
O=C(CCn1c(=S)[nH]c2ccccc2c1=O)N1CCCCC1,-12,-14%,-14%,13%,-3%,-3
Cc1cccc(NC(=S)N2CCC(C(N)=O)(N3CCCCC3)CC2)c1C,-4,2%,-11%,-21%,4%,28
COc1ccc(-c2cc3nc(C)c(CCC(=O)NCCc4ccc(Cl)cc4)c(C)n3n2)c(OC)c1,0,29µM*,/,/,13µM*,/
COc1ccc(Cl)cc1NC(=O)CCn1cnc2c1c(=O)n(C)c(=O)n2C,2,/,/,/,/,/
C[C@H](O)[C@@H]1CN2CCc3c([nH]c4ccccc34)[C@@H]2C[C@@H]1N(C)C(=O)Nc1cccc2ccccc12,12,?,/,/,?,-21
O=C(Cc1ccc(Cl)cc1)NN1C(=O)c2ccccc2C1=O,-5,-19%,3%,-6%,?,6
CCN(C(=O)COC(=O)/C=C/c1cccc(Cl)c1)c1c(N)n(Cc2ccccc2)c(=O)[nH]c1=O,-4,?,/,/,23µM*,8
c1ccc2c(-c3nc4ccccc4[nH]3)cccc2c1,-3,4.6µM*,/,/,9.2µM*,35
COc1cccc(CNC(=O)c2cc3c(C)nc4ccccc4c3o2)c1,-3,18µM*,?,32%,23µM*,-14
CCN(CC)S(=O)(=O)c1ccc2c(c1)nc(CCC(=O)O)n2CC,-3,5%,6%,1%,1%,23
Cc1ccc(C)c(N2CCN(C(=O)c3ccccc3NC(=O)Cn3c(C)cc(C)c(C#N)c3=O)CC2)c1,-7,/,/,/,/,/
NC(Cc1ccc(F)cc1)c1csc(Nc2ccc(S(N)(=O)=O)cc2)n1 (stereo unspecified),-1,?,/,/,?,-15
Cc1ccc(/C=N/Nc2ccc3ccccc3n2)o1,-8,4.1µM*,18µM*,13µM*,2.3µM*,-107*
O=C(NCC(c1cccs1)N1CCOCC1)c1ccc(Cl)cc1 (stereo unspecified),-2,?,/,/,?,14
SMILES,LDHA block,TDP1 cell noCPT,VP16 counter,RORgamma inh,TDP1 cell CPT,IL-1B inflam inh
O=[N+]([O-])c1ccc2nc(-c3ccccc3)[nH]c2c1,-11,?,1%,34%,?,-69*
CCn1c(=O)c2sccc2n2c(CCC(=O)Nc3ccc(C(C)C)cc3)nnc12,-8,23µM*,/,/,?,/
CCC(C)(C)n1nnnc1C(c1ccc2ncccc2c1)N1CCCC(C)C1 (stereo unspecified),2,11µM*,-9%,-3%,-22%,-18
COc1ccc(C(=O)c2nccc3ccccc23)cc1,-5,-18%,-1%,18%,0%,-4
Cc1ccc(-c2noc(CCCC(=O)NCc3ccco3)n2)cc1,-7,18µM*,/,/,?,/
O=C1NC(=S)N/C1=C/c1cc2c(cc1[N+](=O)[O-])OCO2,3,0.58µM*,-20%,6%,4.1µM*,-9
Cc1cc(C)n2c(Nc3ccc4c(c3)OCCO4)c(C(C)C)nc2n1,8,5.8µM*,/,/,8.2µM*,89
COCCNC(=O)c1ccc2c(c1)ncn2-c1cc(C)ccc1OC,-1,-12%,/,/,-25%,/
COc1ccc(C2=Nc3ccccc3NC(c3cccs3)=N2)cc1,-4,?,/,/,?,/
COc1cccc(C(=O)N/N=C/c2ccc(Oc3ccc([N+](=O)[O-])cn3)c(OC)c2)c1,1,?,2%,6%,21µM*,-8
O=C1NC[C@@H](c2ccccc2)OC(=O)[C@H](Cc2ccc(F)cc2)C/C=C\C[C@H]1CC(=O)N(CCO)Cc1ccccc1,0,16µM*,/,/,21µM*,?
Clc1ccc(C2=Nn3c(nnc3-c3n[nH]c4c3CCC4)SC2)cc1,-15,2.9µM*,-4%,-24%,4.1µM*,-5
COc1ccc(C(c2nnnn2C2CCCC2)N2CCC(C)CC2)c(OC)c1 (stereo unspecified),0,21µM*,/,-11%[0.365 µM],18µM*,-11
N#Cc1c(-c2ccco2)c2c([nH]c1=S)CCCC2,-2,2%,-1%,9%,0%,0
COc1ccccc1-c1nn2c(-c3cc(C)[nH]n3)nnc2s1,4,7.9µM*,/,/,8.9µM*,/
CCCNC(=O)C(C)NC(=O)Cc1c(C)nc2nc(N)nn2c1C (stereo unspecified),6,/,/,/,/,/
CN=c1scc(-c2cccs2)n1/N=C/c1ccccc1O,2,23µM*,-10%,27%[10 µM],?,-3
Cc1cnc(NC(=O)Cc2ccc3ccccc3c2)s1,2,/,/,/,/,/
CCN(CC)c1ccc(C(=O)OCC(=O)NC2CCCCC2C)cc1 (stereo unspecified),2,15µM*,-10%,11%,21µM*,33
Cc1nc2c(c(=O)[nH]1)C(c1cc(F)ccc1F)CC(=O)N2 (stereo unspecified),4,/,/,/,/,/
Cc1ccc(NC(=O)c2cc3ccccc3o2)cc1S(=O)(=O)N(C)C,-1,?,?,13%,29µM*,-11
Cc1c(NC(=O)c2cc3c(s2)-c2ccccc2OC3)cccc1[N+](=O)[O-],-2,18µM*,-2%,39%,?,-73*
O=C(NC12CC3CC(CC(C3)C1)C2)c1cccc([N+](=O)[O-])c1,-4,-9%,-17%,14%,-24%,-12

# High-throughput results from PubChem.
